Screens deposited in PubChem BioAssay by several laboratories.
Rows were chosen to be rich in hits. Some 2% of all compounds tested hit in one or more screens of this group.
CHT allo act: human CHT allosteric activation; Q9GZV3; CHT-expressing cells, membrane potential dye, choline EC20; active compounds read high; LV-AA mutant CHT in HEK293 cells; B-score at 10 µM; actives 0.49% (n = 310,000);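 active means initial fluorescence not abnormally high and integrated response B-score, plate-corrected, over 3 SD above library mean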
Target sequence (Q9GZV3 whole entry, looked up): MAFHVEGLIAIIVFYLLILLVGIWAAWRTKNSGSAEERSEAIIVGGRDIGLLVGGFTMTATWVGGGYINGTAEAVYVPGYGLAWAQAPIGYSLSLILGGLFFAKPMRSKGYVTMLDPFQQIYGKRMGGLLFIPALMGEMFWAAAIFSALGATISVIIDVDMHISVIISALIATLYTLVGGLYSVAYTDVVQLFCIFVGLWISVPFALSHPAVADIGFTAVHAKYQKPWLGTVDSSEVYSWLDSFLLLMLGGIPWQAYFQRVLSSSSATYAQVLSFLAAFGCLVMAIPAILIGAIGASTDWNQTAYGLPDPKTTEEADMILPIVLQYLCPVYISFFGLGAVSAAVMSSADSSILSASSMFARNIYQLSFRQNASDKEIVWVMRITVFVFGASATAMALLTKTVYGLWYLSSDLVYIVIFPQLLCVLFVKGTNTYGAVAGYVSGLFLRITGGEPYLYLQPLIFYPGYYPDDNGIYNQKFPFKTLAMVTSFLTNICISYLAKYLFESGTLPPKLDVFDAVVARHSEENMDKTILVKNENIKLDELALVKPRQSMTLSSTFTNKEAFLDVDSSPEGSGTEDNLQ
EP2 antag: blocks the human prostaglandin E2 receptor EP2. actives 0.52% (n = 260,000). C6 glioma cells expressing human EP2, cAMP TR-FRET; cells stimulated with saturating PGE2. inhibition, % at 25 µM. AID 1422. P43116;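 active means percent inhibition above 40 after rounding to a whole number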;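 further: rat C6 glioma host cells with rolipram phosphodiesterase inhibitor present; the protocol text gives 20 µM as final concentration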
CHT block: inhibitors of human choline transporter CHT; actives 0.86% (n = 310,000); Q9GZV3; B-score at 10 µM; CHT-expressing cells, membrane potential dye, choline response; active compounds read low; AID 488975;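 active means B-score over 3 SD under the library average, and starting fluorescence ratio not unusually high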;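 further: choline stimulus applied at its EC90 after an EC20 pre-addition; B-score computed on integrated fluorescence ratio after choline addition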
EP2 modulator: EP2 receptor (human) modulation; EP2-expressing cells, cAMP HTRF FRET, PGE2 co-stimulation; AID 940; actives 0.83% (n = 260,000); induction, % at 25 µM;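 active means compounds whose cAMP rise, as percent of the full-agonist control response, exceeds 60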;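 further: rat C6 glioma line stably carrying human EP2 under a CMV promoter; the protocol text gives 20 µM as final concentration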
EP2 cAMP induct: human EP2 receptor cAMP induction, negative in counter-screens | C6 glioma EP2 cells, cAMP HTRF induction; plus low (about EC15) PGE2 agonist | shares compounds with EP2 modulator | calls only at 20 µM (by protocol) | actives 47% (n = 1,300);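 active means cAMP induction above 50% in the main assay while under 30% in all four parallel counter assays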;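 further: rat C6 glioma cells stably expressing human EP2 receptor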
CHT inh conf: confirmation of human choline transporter CHT inhibitors | shares compounds with CHT block | CHT-expressing cells, choline membrane potential dye; LV-to-AA substituted CHT, HEK293 cells | CHT activity remaining % of control (active compounds read low), % at 10 µM | actives 70% (n = 2,400) | AID 493221;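 active means choline transporter activity left, mean of duplicates at 10 µM, below buffer-only control mean minus 3 SD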;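 further: depolarization triggered by choline at its EC90 following an EC20 pre-addition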
HEK293 MPD ctr: CHT inhibitor counter-screen hit in parental HEK293 cells; shares compounds with CHT block; membrane potential dye, choline response; active = decrease or increase beyond buffer ±3SD; membrane potential ratio readout (active if shifted either direction beyond buffer ±3SD; no single direction) at 10 µM; actives 4% (n = 2,400);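 further: parental cells lack the transporter so any hit is non-specific; ratio is peak minus trough fluorescence over baseline after EC90 choline challenge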
Each line names hits and unclear results; the compound was inactive in the other large screens (follow-up assays come after a bar, where shown).

O=C(Nc1ccc([As](=O)(O)O)cc1)Nc1cccc(Cl)c1Cl	EP2 antag 58 (no result: CHT allo act, CHT block)
Nc1nc(N)c(N=Nc2ccc([As](=O)(O)O)cc2)c(=O)[nH]1	EP2 antag 42 (no result: CHT allo act, CHT block)
CCn1c(P(C)(=O)O)nc2cc(NC(=O)c3ccccc3F)ccc21	CHT block -12 | CHT inh conf inactive | HEK293 MPD ctr inactive
N=c1c2c(n(Cc3ccc(Cl)cc3Cl)c3c1CCC3)CCCC2	CHT allo act 6.4
CC(=O)OC(C)(C)/C=C/C(=O)C(C)(O)C1[C@H](O)C[C@@]2(C)C3CC=C4C(CC[C@@H](O)C4(C)C)[C@]3(CO)C(=O)C[C@]12C (stereo not given in full)	CHT allo act 8.7 (no result: EP2 antag, EP2 modulator)
c1ccc2c(CN3CCCCCCC3)c[nH]c2c1	CHT block -11 (no result: EP2 antag) | CHT inh conf 2.7% | HEK293 MPD ctr inactive
O=[As](O)(O)c1ccc(N=Nc2ccc([As](=O)(O)O)cc2)cc1	EP2 antag 50 (no result: CHT allo act, CHT block)
Cc1cc(OCC(=O)OC(C)C)c2c3c(c(=O)oc2c1)CCCC3	EP2 modulator 66 | EP2 cAMP induct active
O=c1c2ccccc2nc(N2CCCC2)n1-c1ccc(Cl)cc1	EP2 modulator 68 | EP2 cAMP induct active
O=C1CC2(CCNCC2)Oc2ccc(Cl)cc21	none (no result: CHT allo act, CHT block)
Oc1cc(Cl)ccc1Oc1ccc(Cl)cc1Cl	CHT block -5 (no result: EP2 modulator)
CN1CCN(c2ccc([N+](=O)[O-])c3cccnc23)CC1	CHT allo act 7.1 (no result: EP2 antag)
O=C(O)COc1ccc(Cl)cc1Cl	none
O=C(O)CN1CCN(CC(=O)O)CC(=O)[O][Hg][O]C(=O)C1	EP2 antag 103 (no result: CHT allo act, CHT block)
Cn1ccnc1C1(O)CC2CCC(C1)N2CC(=O)Nc1cccc(F)c1 (stereo not given)	none (no result: CHT allo act, EP2 antag, CHT block)
O=C(O)C[C@H]1OCC=C2CN3CC[C@]45C6=CC(=O)C(=O)C([N+](=O)[O-])=C6N[C@H]4[C@H]1[C@H]2C[C@H]35	EP2 antag 41 (no result: CHT allo act, CHT block)
O=[As](O)(O)c1ccc(N=Nc2ccc(O)cc2)cc1	none
O=C1NC(=S)NC(=O)C1=Cc1cccn1-c1ccc(O)cc1	EP2 antag 112 (no result: CHT allo act, CHT block)
COC(=O)C1=C(N)Oc2c(c(=O)oc3ccccc23)C1c1ccc(C(F)(F)F)cc1 (stereo not given)	none (no result: CHT allo act, CHT block)
C[C@]12CCC3[C@@H](CC[C@H]4C[C@@H](O)CC[C@]34C)C1CCC2=O (stereo not given in full)	none (no result: EP2 antag, EP2 modulator)
C=Cn1cc(CN(CCc2ccccc2)Cc2cccs2)c(C)n1	EP2 modulator 69 (no result: CHT allo act, CHT block)
CN(C)CCN(C(=O)Cc1n[nH]c(=O)c2ccccc12)C1CCCCC1	none (no result: CHT allo act, CHT block)
CCc1ccccc1NC(=O)CNC1CCCCC1	none
Cc1nn(Cc2ccc(Cl)cc2Cl)c(Cl)c1C(=O)O	none
C[C@]12CCC3C(CC[C@H]4C[C@@H](Cl)CC[C@]34C)C1CCC2=O (stereo not given in full)	EP2 modulator 64 (no result: CHT allo act, CHT block) | EP2 cAMP induct active
C#CCOc1ccccc1CN1C2CCC1CC(O)(c1nccn1C)C2 (stereo not given)	none (no result: CHT allo act, CHT block)
CC(C)C1(C)N=C(c2ncccc2C(=O)O)NC1=O (stereo not given)	EP2 modulator 72 | EP2 cAMP induct inactive
COc1ccc(CN2CCN(C(=O)COc3cccc(C)c3)CC2)cc1OC	none (no result: CHT allo act, CHT block)
CC(=O)OC(C)(C)/C=C/C(=O)[C@](C)(O)[C@H]1[C@H](O)C[C@@]2(C)[C@@H]3CC=C4[C@H](C[C@H](O)C(=O)C4(C)C)[C@]3(C)C(=O)C[C@]12C	none (no result: CHT allo act, CHT block)
CC1=C(C(=O)OC(C)C)C2(C(=O)Nc3ccc(Cl)cc32)C(C#N)=C(N)O1 (stereo not given)	none (no result: CHT allo act, CHT block)
COCCCN1Cc2ccccc2C1=N	none
COC(=O)C(C)Oc1cc(C)cc2oc(=O)c3c(c12)CCCC3 (stereo not given)	none
C[C@@H]1O[C@H](OC2[C@@H](O)[C@H](O)C(O)[C@H](O)[C@H]2O)[C@@H](N)C[C@H]1N=C(N)C(=O)O (stereo not given in full)	EP2 antag 51 (no result: CHT allo act, CHT block)
Cc1ccc(NP(=O)(Oc2ccccc2F)Oc2ccccc2F)cc1C	EP2 modulator 71 | EP2 cAMP induct inactive
CC1(C)CCC(C)(C)c2c1ccc(O)c2Cc1c(O)ccc2c1C(C)(C)CCC2(C)C	EP2 antag 45 (no result: CHT allo act, CHT block)
CCOc1cc(CN2CCN(C(CC)CC)CC2)ccc1OC	none (no result: CHT allo act, CHT block)
c1cc2c(c(NC3=NCCN3)c1)CCCC2	EP2 antag 43 (no result: CHT allo act, CHT block)
Cc1ccc(NC(=[OH+])c2cc3ccccc3cc2O)c(C)c1.Cc1ccc(NC(=[OH+])c2cc3ccccc3cc2O)c(C)c1.[Ni]	EP2 antag 43 (no result: CHT allo act, CHT block)
CCN1CCN(c2ccc(NC(=O)C(C)(C)C)cc2)CC1	none (no result: CHT allo act, CHT block)
O=C(O)C[SH+]CC(=O)O.O=C(O)C[SH+]CC(=O)O.[Cu]	EP2 antag 44 (no result: CHT allo act, CHT block)
COc1ccc(CC(=O)N2CCN(Cc3ccco3)C[C@@H]2C)cc1	none (no result: CHT allo act, EP2 antag, CHT block)
CCn1c(P(C)(=O)O)nc2ccccc21	none
O=C(CN1C2CCC1CC(O)(c1ccccn1)C2)NCc1ccco1 (stereo not given)	none (no result: CHT allo act, EP2 antag, CHT block)
CN(CC(=O)Nc1ccccc1-c1ccccc1)C1CCCCC1	EP2 modulator 74 | EP2 cAMP induct inactive
CC(C)c1ccc(N2C(=O)NC(=O)/C(=C\c3cnc(-c4ccccc4)nc3)C2=O)cc1	none
O=[N+]([O-])c1ccc(N2CCNCC2)c2ncccc12	none (no result: CHT allo act, EP2 antag, CHT block)
C[As+](C)(c1ccc(Br)c([N+](=O)[O-])c1)c1ccc(Br)c([N+](=O)[O-])c1.O=[N+]([O-])O	EP2 antag 44 (no result: CHT allo act, CHT block)
CN(N=O)c1ccc(O)c(O)c1	EP2 modulator 83 (no result: CHT allo act, CHT block) | EP2 cAMP induct inactive
Nc1c2c(nc3ccccc13)CCCCC2 (tested in a mixture with another compound)	none (no result: CHT allo act, CHT block)
CN1C(=O)/C(=C/c2cccn2-c2ccc3ccccc3c2)C(=O)NC1=S	none
CCN(CC)c1ccc2c3c(c(=O)oc2c1)C(c1cc2ccc(C)c(C)c2[nH]c1=O)C(C#N)=C(N)O3 (stereo not given)	none (no result: CHT allo act, CHT block)
N=C1c2ccccc2CN1c1ncccn1	CHT allo act 7.9
CCC(=O)O[C@H]1CCC2C3CCC4=CC(=O)CC[C@]4(C)C3CC[C@@]21C (stereo not given in full)	EP2 modulator 77 (no result: CHT allo act, CHT block) | EP2 cAMP induct active
Cc1ccc2[nH]c(C)c(CC(=O)N(CCN(C)C)C3CCN(C)CC3)c2c1	none (no result: CHT allo act, CHT block)
CCn1ncc(CN(CCc2ccccc2)Cc2cccs2)c1C	none (no result: CHT allo act, CHT block)
O=[N+]([O-])c1cc(S(=O)(=O)c2ccc(O)c([N+](=O)[O-])c2)ccc1O	none
